# Assay outcomes (PubChem BioAssay)
# Most compounds without a hit are left out; they make up all but 32% or so of the library.
# PostGolgi ctrl: growth of the yeast control strain, post-Golgi counter-screen; AID 738; inhibition, % at 10 µM; efflux-deficient yeast background strain, growth absorbance A615, 16 h; 98,000 tested, 5% active
# CYP2C9 inhib: inhibitors of human CYP2C9 | AID 777 | inhibition, % at 5 µM | 96,000 tested, 20% active | CYP2C9 Supersomes, luciferin-H conversion, luminescence;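 active = blocking of liver enzyme CYP2C9 beyond about 50% at 5 µM, limit read from the data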
# CYP2C19 inh: human CYP2C19 inhibition. 96,000 tested, 21% active. inhibition, % at 5 µM. AID 778. P33261. CYP2C19 Supersomes, luciferin-H EGE luminescence, 30 min;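 active = CYP2C19 inhibition above a set limit at 5 µM in the primary screen, cut at about 50% in these data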;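 also: plate controls were negative control wells for no effect and 2.5 mM tranylcypromine positive control for full effect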
# Target sequence (P33261 whole entry, looked up): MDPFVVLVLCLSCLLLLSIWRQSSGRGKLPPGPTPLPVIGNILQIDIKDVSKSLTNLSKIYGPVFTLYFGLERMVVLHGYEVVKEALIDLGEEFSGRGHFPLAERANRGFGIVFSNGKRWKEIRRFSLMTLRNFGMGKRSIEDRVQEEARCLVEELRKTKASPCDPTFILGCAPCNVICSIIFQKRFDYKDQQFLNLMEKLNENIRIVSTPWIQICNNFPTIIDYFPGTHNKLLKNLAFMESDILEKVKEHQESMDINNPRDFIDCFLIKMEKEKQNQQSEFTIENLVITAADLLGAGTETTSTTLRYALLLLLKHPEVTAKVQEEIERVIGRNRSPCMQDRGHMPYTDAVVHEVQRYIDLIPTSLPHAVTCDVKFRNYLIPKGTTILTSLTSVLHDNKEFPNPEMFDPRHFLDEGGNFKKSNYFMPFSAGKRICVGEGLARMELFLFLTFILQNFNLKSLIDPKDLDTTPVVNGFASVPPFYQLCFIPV
# CYP2C19 act: increases human CYP2C19 enzyme activity | recombinant CYP2C19, luciferin-H EGE luminescence; hits give high values; 0 = fully inhibited enzyme, 1 = untreated enzyme | activation factor at 5 µM | 96,000 tested, under 10 active;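 active = activation factor of at least 2 at 5 µM in the primary screen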;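 also: 0 = wells with 2.5 mM tranylcypromine and 1 = vehicle-only wells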
# PostGolgi yeast: growth inhibition of a yeast mutant, post-Golgi transport screen | post-Golgi transport phenotypic cell assay | inhibition, % at 10 µM | 98,000 tested, 0.9% active;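 also: yeast cells grown in 1536-well plates; yeast grown about 18 h at 30C before absorbance read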
# CYP2C9 act: increases human cytochrome P450 2C9 activity | P11712 | recombinant CYP2C9, luciferin-H conversion, luminescence; hits give high values; factor 1 = untreated enzyme, 0 = blocked | activation factor at 5 µM | 96,000 tested, 1.4% active | AID 1024;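 active = activation factor of 2 or more for CYP2C9 at a 5 µM dose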;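 also: 0 = sulfaphenazole-blocked wells and 1 = vehicle-only wells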
# * marks the source's active call; other numbers are inactive results; x = not tested or not shown. Rule as the data show it, unless noted: active = inhibition above about 30%; inactive = the rest.
SMILES,PostGolgi ctrl,CYP2C9 inhib,CYP2C19 inh,CYP2C19 act,PostGolgi yeast,CYP2C9 act
CC(C)=C(NC(=O)c1ccccc1)C(=O)N1CCOCC1,0,4,2,1,28,1
CCN(C(=O)CN1CCN(c2ccccc2OC)CC1)c1c(N)n(Cc2ccccc2)c(=O)[nH]c1=O,4,-23,-27,1.3,1,1.2
CCOC(=O)N1CCN(C(=O)CSCc2nc(-c3ccccc3F)oc2C)CC1,8,32,38,0.6,-4,0.7
Cc1oc2c(CN3CCOCC3)c(O)ccc2c(=O)c1-c1ccc(Br)cc1,-8,54*,26,0.7,4,0.5
C#CCOc1c(Br)cc(/C=N\NC(=O)CN2CCOCC2)cc1OCC,6,59*,31,0.7,3,0.4
O=C(O)C1NCCc2ccccc21 (configuration not stated),6,74*,32,0.7,-1,0.3
Cc1ccc(OCC(=O)Sc2ccc(C)cc2)cc1,0,46,52*,0.5,-1,0.5
COc1ccc2nc(NC(=O)C3CCN(S(=O)(=O)c4cccnc4)CC3)sc2c1,17,20,26,0.7,2,0.8
Clc1ccc(-c2nnsc2SCc2ccccc2)cc1,13,26,-13,1.1,24,0.7
COc1cc(C)c(Cl)cc1S(=O)(=O)NCC1CCCO1 (configuration not stated),4,-46,94*,0.1,-1,1.5
COc1cc(OC)cc(-c2nc(-c3cc4cc(C)ccc4nc3OC)no2)c1,8,1,23,0.8,15,1
Cc1nc(S(=O)(=O)N2CCOCC2)c(C#N)c(C)c1Cl,10,-2,0,1,5,1
Cc1ccsc1C(=O)OCC(=O)NCc1ccc2c(c1)OCO2,-4,72*,60*,0.4,-3,0.3
Cc1ccc(N2CCN(C(=O)N3CCCC3)CC2)cc1C,1,53*,81*,0.2,-9,0.5
CC1(C)CC(=O)C=C(Nc2ccc(S(N)(=O)=O)cc2)C1,-9,26,-6,1.1,0,0.7
CCCCCOc1ccc(CN2CCOCC2)cc1Cl,55*,55*,76*,0.2,95*,0.4
CCCn1nc2cc(C(=O)NCC34CC5CC(CC(C5)C3)C4)ccc2c1OCC,12,11,-1,1,-1,0.9
COc1ccc(NCc2cc3cc(OC)ccc3[nH]c2=O)cc1,7,38,52*,0.5,0,0.6
O=C(CSc1nnc(-c2ccco2)n1-c1ccccc1)NCc1ccc2c(c1)OCO2,0,40,47,0.5,-4,0.6
Cc1cc(=O)[nH]c(N2CCc3ccccc3C2)n1,46*,-13,28,0.7,2,1.1
COc1cc(OC)c(C2C(C(=O)Nc3ccc(C)cc3C)=C(C)Nc3ncnn32)cc1OC (configuration not stated),29,-22,-11,1.1,5,1.2
CCOCCCNC(=O)CN1CCN(c2ccc(F)cc2)CC1,18,-14,6,0.9,2,1.1
COc1ccc(NC(=O)CCc2c(C)nc3nc(C)nn3c2C)cc1,6,0,-4,1,1,1
CCOC(=O)Cn1cnc2sc3c(c2c1=O)CCC3,6,8,26,0.7,-7,0.9
CC(C)c1nc(SCC(=O)N2c3ccccc3CC2C)c2ccccc2n1 (configuration not stated),37*,99*,59*,0.4,12,0
SMILES,PostGolgi ctrl,CYP2C9 inhib,CYP2C19 inh,CYP2C19 act,PostGolgi yeast,CYP2C9 act
O=C(CN(Cc1cccs1)C(=O)CNS(=O)(=O)c1ccc(F)cc1)NCc1ccco1,6,22,58*,0.4,-6,0.8
CSC(=NS(=O)(=O)c1ccc(C)cc1)SC,7,-106,21,0.8,2,2.1*
COc1ccccc1N(C(C)=O)C1SC(=O)N(c2ccccc2)C1=O (configuration not stated),-12,-7,54*,0.5,-3,1.1
COC(=O)CSc1ncnc2c1cnn2Cc1ccccc1,-8,32,68*,0.3,19,0.7
COc1ccc2c3c(cccc13)N(C)N=C2C,3,63*,74*,0.3,0,0.4
COc1ccc2[nH]c3nc(SC(C)C)nnc3c2c1,18,24,8,0.9,30,0.8
O=C(NCCN1CCOCC1)Nc1ccccc1,23,14,2,1,-1,0.9
CCOC(=O)COc1cc(Br)c(C2NC(=O)NC(C)=C2C(C)=O)cc1OCC (configuration not stated),3,35,16,0.8,5,0.6
COc1cc(C(=O)OCC(=O)Nc2cc(C)on2)cc(OC)c1OC,0,11,-5,1,5,0.9
CC1(C)CNC(=O)c2sc(N3CCCCC3)nc2C1,6,-1,6,0.9,2,1
CCN(CC)CCNC(=O)c1ccccc1C(=O)c1ncc[nH]1,15,21,14,0.9,17,0.8
COc1ccccc1CNC(=O)COC(=O)c1ccc(NC(N)=O)cc1,-9,-4,25,0.7,5,1
C/C(=N\OC(=O)c1ccc(OC(C)C)cc1)c1ccc(C)c(C)c1,6,56*,56*,0.4,-13,0.4
Clc1ccccc1CSc1ncccn1,9,-34,53*,0.5,-4,1.3
O=C(NC1(C(F)(F)F)C(=O)Nc2c1c(=O)[nH]c(=O)n2Cc1ccco1)C1CCCCC1 (configuration not stated),-4,-7,-12,1.1,14,1.1
Cc1nn(C2CCS(=O)(=O)C2)c(Cl)c1/C=C/C(=O)OCC(=O)Nc1ccccc1OC(F)F (configuration not stated),1,69*,67*,0.3,0,0.3
CC(C)N=C(Nc1ccc(Cl)cc1)c1cccnc1,-4,2,34,0.7,2,1
CC1CCc2nc(NCCO)nc(C(F)(F)F)c2C1 (configuration not stated),8,0,2,1,2,1
Cc1ccc(-c2cc(C(=O)n3cnc4ccccc43)c3ccccc3n2)cc1C,25,88*,33,0.7,-6,0.1
CC1CC(NC(=O)c2ncn[nH]2)CC(C)(C)C1 (configuration not stated),5,-8,16,0.8,-3,1.1
N/C(Cc1ccc(Cl)c(Cl)c1)=N\OC(=O)c1cccs1,79*,63*,38,0.6,19,0.4
CC(C)Cn1c(SCC(=O)c2ccc(Cl)s2)nnc1-c1ccco1,15,72*,67*,0.3,2,0.3
Cn1c(Cn2c(=O)sc3ccccc32)nnc1SCC(=O)NCc1ccccc1Cl,2,x,x,x,1,x
COc1ccc(NC(=O)CSc2nc(C)cc(C)n2)cc1,3,-3,87*,0.1,11,1
C(=N\Nc1nc(-c2ccccc2)cs1)/c1cccs1,4,41,45,0.5,-10,0.6
